Results filed as inconclusive are left out. Active and inactive are the calls of the source. Rule for the calls: active = hit-call score of the fitted dose curve at least 0.9, where 1 is the maximum; inconclusive = response in the unintended direction; inactive = score below 0.9.
What follows are compounds tested against human Elastase, ELANE (gene 1991) (UniProt P08246) (assay: NVS_ENZ_hElastase: NovaScreen (NVS) Enzymatic Assay for human Elastase (AID 2283153)).
Chain of human Elastase, ELANE (gene 1991) (P08246 whole entry, looked up): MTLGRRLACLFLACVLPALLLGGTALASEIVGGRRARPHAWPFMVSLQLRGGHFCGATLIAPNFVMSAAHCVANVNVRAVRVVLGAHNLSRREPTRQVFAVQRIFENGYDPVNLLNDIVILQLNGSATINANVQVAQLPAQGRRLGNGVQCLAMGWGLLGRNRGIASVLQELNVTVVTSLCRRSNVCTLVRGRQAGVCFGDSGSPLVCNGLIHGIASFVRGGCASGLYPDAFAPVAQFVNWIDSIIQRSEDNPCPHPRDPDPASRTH
Method in brief: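 Concentration-response to 50 uM max, run singly for chemicals passing a threshold (e.g., 30% inhibition) in a duplicate 25 uM single-point screen. Neutrophil-derived human elastase, absorbance read-out of enzyme activity at 1.5 h; DMSO baseline.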
In the case of `C=C(C)C(=O)[O][Sn]([CH2]CCC)([CH2]CCC)[CH2]CCC`, the outcome is reported as “inactive”. For `ClC1(Cl)C2(Cl)C3(Cl)C4(Cl)C(Cl)(Cl)C5(Cl)C3(Cl)C1(Cl)C5(Cl)C24Cl` (stereo not drawn), the AC50 was 1.1 µM (active). For `COc1cc(-c2ccc(N)c(OC)c2)ccc1N`, the AC50 was 20.5 µM (active). With `O=C(O)C(F)(F)C(F)(F)C(F)(F)C(F)(F)C(F)(F)C(F)(F)C(F)(F)C(F)(F)C(F)(F)C(F)(F)F` the AC50 was 13.5 µM (active). For `Cn1sc(Cl)cc1=O`, the outcome was “inactive”.

What follows are compounds tested against human Esterase Plasma (ES), BCHE (gene 590) (UniProt P06276) (assay: NVS_ENZ_hES: NovaScreen (NVS) Enzymatic Assay for human Esterase Plasma (ES) (AID 2283157)).
Chain of human Esterase Plasma (ES), BCHE (gene 590) (P06276 whole entry, looked up): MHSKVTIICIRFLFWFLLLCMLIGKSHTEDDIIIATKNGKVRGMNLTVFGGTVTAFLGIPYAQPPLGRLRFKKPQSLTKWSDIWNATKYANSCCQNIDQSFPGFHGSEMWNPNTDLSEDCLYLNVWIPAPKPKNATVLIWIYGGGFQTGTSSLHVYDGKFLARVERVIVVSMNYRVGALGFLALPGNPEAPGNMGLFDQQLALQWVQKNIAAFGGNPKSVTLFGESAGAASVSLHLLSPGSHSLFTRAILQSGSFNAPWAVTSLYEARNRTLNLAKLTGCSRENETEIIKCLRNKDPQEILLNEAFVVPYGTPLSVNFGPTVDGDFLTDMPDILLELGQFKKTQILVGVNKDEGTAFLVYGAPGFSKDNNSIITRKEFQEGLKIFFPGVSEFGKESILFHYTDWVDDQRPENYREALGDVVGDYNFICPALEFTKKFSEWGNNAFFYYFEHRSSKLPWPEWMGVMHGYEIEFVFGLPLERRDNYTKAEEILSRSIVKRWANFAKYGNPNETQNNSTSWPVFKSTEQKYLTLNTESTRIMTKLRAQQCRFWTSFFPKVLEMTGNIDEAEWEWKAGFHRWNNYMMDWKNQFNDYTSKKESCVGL
Method in brief: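 Screening ran at 25 uM in duplicate, followed by singleton concentration series reaching 50 uM for actives. Human plasma protein, colorimetric detection, 0.25 h exposure, DMSO negative control.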
For `CC(=O)[O][Hg][c]1ccccc1`, the outcome was “inactive”. In the case of `CCC(=O)C(CC(C)N(C)C)(c1ccccc1)c1ccccc1` (stereo not drawn), the AC50 is reported as 15.6 µM (active). In the case of `CCOP(=S)(OCC)Oc1nc(Cl)c(Cl)cc1Cl`, the AC50 is reported as 25 µM (active). `O=C(O)C(F)(F)C(F)(F)C(F)(F)C(F)(F)C(F)(F)C(F)(F)C(F)(F)C(F)(F)C(F)(F)C(F)(F)F` was tested, and the outcome was “inactive”. With `Cn1sc(Cl)cc1=O` the outcome was “inactive”. `COP(=S)(OC)Oc1ccc(S(=O)(=O)N(C)C)cc1` was tested, and the AC50 was 20 µM (active). `CCN1CCC2(CC1)COc1cc3c(cc12)N(C(=O)c1ccc(-c2ccc(-c4nnc(C)o4)cc2C)cc1)CC3` was tested, and the AC50 was 28.3 µM (active). For `CCOP(=S)(OCC)SCSP(=S)(OCC)OCC`, the outcome was “inactive”.

These compounds were tested against human Ephrin type-A Receptor 1 (EphA1), EPHA1 (gene 2041) (UniProt P21709) (assay: NVS_ENZ_hEphA1: NovaScreen (NVS) Enzymatic Assay for human Ephrin type-A Receptor 1 (EphA1) (AID 2283158);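 note: activity is signal loss versus DMSO meaning EphA1 kinase inhibition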).
Chain of human Ephrin type-A Receptor 1 (EphA1), EPHA1 (gene 2041) (P21709 whole entry, looked up): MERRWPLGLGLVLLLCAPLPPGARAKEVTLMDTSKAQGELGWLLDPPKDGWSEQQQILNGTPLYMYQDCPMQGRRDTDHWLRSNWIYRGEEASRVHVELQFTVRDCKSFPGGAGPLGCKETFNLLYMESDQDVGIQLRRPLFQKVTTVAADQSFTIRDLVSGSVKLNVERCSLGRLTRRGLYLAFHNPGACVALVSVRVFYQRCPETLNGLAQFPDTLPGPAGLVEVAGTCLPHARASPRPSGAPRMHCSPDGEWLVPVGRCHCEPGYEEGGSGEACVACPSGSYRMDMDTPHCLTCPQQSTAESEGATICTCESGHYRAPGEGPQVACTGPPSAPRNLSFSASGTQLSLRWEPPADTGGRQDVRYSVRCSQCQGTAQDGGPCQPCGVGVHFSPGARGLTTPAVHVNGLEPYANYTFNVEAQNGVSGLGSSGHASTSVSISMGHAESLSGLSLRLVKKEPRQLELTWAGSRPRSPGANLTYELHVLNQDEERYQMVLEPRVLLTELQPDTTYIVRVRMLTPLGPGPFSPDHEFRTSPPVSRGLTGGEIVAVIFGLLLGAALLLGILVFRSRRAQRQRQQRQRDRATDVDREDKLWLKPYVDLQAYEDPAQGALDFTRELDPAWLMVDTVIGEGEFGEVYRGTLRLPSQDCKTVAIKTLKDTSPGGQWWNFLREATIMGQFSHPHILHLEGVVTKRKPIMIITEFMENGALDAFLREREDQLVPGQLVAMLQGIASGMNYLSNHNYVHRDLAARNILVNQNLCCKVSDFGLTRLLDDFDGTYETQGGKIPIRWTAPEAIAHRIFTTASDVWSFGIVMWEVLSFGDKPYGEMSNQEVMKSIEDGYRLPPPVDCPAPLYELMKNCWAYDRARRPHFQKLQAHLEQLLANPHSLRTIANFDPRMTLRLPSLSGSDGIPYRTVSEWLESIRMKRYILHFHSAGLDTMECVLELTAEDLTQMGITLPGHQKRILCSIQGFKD
Method in brief: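 Biochemical kinase assay run cell-free; 1 h incubation; readout is fluorescence with mobility-shift separation of product. Concentration-response up to 50 uM for actives from a 25 uM screen.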
In the case of `CC(Br)C(=O)O` (stereo not drawn), the outcome is reported as “inactive”. In the case of `COc1cccc(C=O)c1`, the outcome is reported as “inactive”. For `COP(=S)(OC)Oc1c(Cl)cc(C)cc1Cl`, the outcome was “inactive”. In the case of `O=[N+]([O-])c1ccc2c3c(cccc13)CC2`, the outcome is reported as “inactive”. `Nc1cccc(Cl)c1` was tested, and the outcome was “inactive”. With `CCCCCCCCC(=O)NCc1ccc(O)c(OC)c1` the outcome was “inactive”. With `NC(=S)Nc1ccccc1` the AC50 was 41.6 µM (active). `COP(=S)(OC)Oc1cc(Cl)c(Cl)cc1Cl` was tested, and the outcome was “inactive”. In the case of `COc1cc2c(cc1OC)[C@@]13CCN4CC5=CCO[C@H]6CC(=O)N2[C@H]1[C@H]6[C@H]5C[C@H]43`, the outcome is reported as “inactive”. For `C(=NC1CCCCC1)=NC1CCCCC1`, the outcome was “inactive”. For `CCc1ccccc1N`, the outcome was “inactive”. In the case of `Nc1ccc(-c2ccc(N)c(Cl)c2)cc1Cl`, the AC50 is reported as 1.28 µM (active).

Each compound was assayed against Protein deacetylase HDAC6 (Homo sapiens) (UniProt Q9UBN7) (assay: NVS_ENZ_hHDAC6: NovaScreen (NVS) Enzymatic Assay for human Histone Deacetylase 6 (HDAC6) (AID 2283164)).
Chain of Protein deacetylase HDAC6 (Homo sapiens) (Q9UBN7 whole entry, looked up): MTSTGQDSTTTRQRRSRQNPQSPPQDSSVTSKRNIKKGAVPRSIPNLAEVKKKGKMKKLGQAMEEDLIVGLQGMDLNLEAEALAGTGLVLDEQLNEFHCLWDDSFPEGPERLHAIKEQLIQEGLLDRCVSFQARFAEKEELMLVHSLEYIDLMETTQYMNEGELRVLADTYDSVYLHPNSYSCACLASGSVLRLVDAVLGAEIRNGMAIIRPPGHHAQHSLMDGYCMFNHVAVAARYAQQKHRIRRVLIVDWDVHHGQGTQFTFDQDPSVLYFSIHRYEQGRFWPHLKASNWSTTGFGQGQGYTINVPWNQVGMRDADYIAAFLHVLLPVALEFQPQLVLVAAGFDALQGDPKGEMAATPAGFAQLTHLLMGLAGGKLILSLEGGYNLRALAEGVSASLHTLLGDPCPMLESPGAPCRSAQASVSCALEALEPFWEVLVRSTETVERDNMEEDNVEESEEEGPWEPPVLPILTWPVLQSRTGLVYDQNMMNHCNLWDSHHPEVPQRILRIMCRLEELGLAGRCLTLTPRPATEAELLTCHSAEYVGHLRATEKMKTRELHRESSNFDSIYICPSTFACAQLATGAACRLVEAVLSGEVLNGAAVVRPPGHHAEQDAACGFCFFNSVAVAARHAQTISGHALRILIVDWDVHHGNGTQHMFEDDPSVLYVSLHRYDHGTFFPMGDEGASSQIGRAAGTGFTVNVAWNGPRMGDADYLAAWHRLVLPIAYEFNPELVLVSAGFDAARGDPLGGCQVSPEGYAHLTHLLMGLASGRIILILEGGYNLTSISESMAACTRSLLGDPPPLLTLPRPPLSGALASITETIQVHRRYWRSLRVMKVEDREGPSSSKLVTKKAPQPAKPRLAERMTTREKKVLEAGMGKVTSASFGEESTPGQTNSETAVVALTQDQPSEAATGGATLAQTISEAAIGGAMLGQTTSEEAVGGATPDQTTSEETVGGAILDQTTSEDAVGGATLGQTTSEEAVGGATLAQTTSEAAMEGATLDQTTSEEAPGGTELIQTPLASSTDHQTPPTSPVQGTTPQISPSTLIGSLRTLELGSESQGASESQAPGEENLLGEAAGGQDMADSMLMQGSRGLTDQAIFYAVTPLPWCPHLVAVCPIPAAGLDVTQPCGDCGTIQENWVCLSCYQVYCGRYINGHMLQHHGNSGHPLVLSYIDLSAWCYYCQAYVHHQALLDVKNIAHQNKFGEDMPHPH
Method in brief: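 Concentration-response runs up to 50 uM followed a duplicate 25 uM single-point screen. Deacetylase activity of recombinant human HDAC6 read by fluorescence after 1 h, with mobility-shift separation of substrate and product; DMSO as baseline.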
In the case of `CC(=O)[O][Hg][c]1ccccc1`, the AC50 is reported as 2.32 µM (active). For `O=C1C2(Cl)C3(Cl)C4(Cl)C(Cl)(Cl)C5(Cl)C3(Cl)C1(Cl)C5(Cl)C24Cl` (stereo not drawn), the outcome was “inactive”. For `C[C@]12CCC(=O)C[C@@H]1CC[C@@H]1[C@@H]2CC[C@]2(C)[C@@H](O)CC[C@@H]12`, the outcome was “inactive”.

From PubChem BioAssay (EPA / NIEHS)
